The entries come from a sample that favours hits as a whole.
Pf apPOL block = Pf-apPOL DNA polymerase inhibition; inhibition, % at 10 µM; 210,000 tested, 0.25% active; Recombinant Pf-apPOL, molecular beacon fluorescence, 1.5 h; AID 1794808
mHTT CaM bind = mHTT-calmodulin interaction abrogation; P42858; AlphaScreen His-mHTT/GST-CaM binding, luminescence; inhibition, % at 15 µM; 190,000 tested, 3.6% active; AID 1671202;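 also: 0% = both proteins with DMSO and 100% = one protein alone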
The depositor's hits bear a star; · = not tested or not shown. Rule as the data show it: active = inhibition above about 50%; inactive = the rest.

SMILES	Pf apPOL block	mHTT CaM bind
N#CC1=C(N)n2c(s/c(=C\c3ccsc3)c2=O)=C(C#N)C1c1ccsc1 (centres undefined)	-17	70*
CSc1nnc(-c2cc(Br)ccc2N)c(=O)[nH]1	1	-4
O=C(O)c1cc2c3c(c1)C1C=CCC1C(c1ccc(F)cc1)N3CC1CC=CC21 (centres undefined)	-2	96*
CC1(C)C2CCC1(C)C(OCC(O)CN1CCN(c3cccc(C(F)(F)F)c3)CC1)C2 (centres undefined)	-5	93*
C/C(=C1/C(=O)N(c2ccc([N+](=O)[O-])cc2)N=C1c1ccccc1)N(C)C	0	53*
C=CCNC(=O)N1CCN(Cc2nc3ccccc3n2Cc2ccccc2)CC1	-8	-7
Oc1ccc(N2Cc3ccccc3C2)cc1	-8	100*
O=C(Nc1ccc(Cl)c(C(F)(F)F)c1)C1CC(=O)N(c2ccccc2)C1 (centres undefined)	10	2
CCCCSc1nnc2c(n1)OC(c1ccncc1)Nc1ccccc1-2 (centres undefined)	4	8
O=C1CSC(c2ccco2)N1Cc1ccccc1 (centres undefined)	-1	-2
CNC(=O)c1ccc(-c2ccc3c(c2)CCN3C(C)=O)cc1	-1	-1
O=C(c1ccc(Cl)cc1)N(c1ccc(Cl)cc1)C1C=CS(=O)(=O)C1 (centres undefined)	0	1
COc1ccccc1Nc1nc(-c2sc(N)nc2C)cs1	-1	74*
Cc1nc(C(=O)N(C)C)c(C)n1C1CCN(C)CC1	-4	-1
O=Cc1ccc(-c2c(-c3ccccc3)oc3c2C(OCCCCO)CCC3)o1 (centres undefined)	-6	61*
CC1(C)CC(=O)C2=C(C1)N(c1ccc(Br)cc1)C(N)=C(C#N)C2c1cccs1 (centres undefined)	-3	42
FC(F)(F)c1cccc(N2COc3ccc(Cl)cc3C2)c1	-2	49
COc1ccc(C2Oc3c(cc(Br)cc3OC)C=C2[N+](=O)[O-])cc1OC (centres undefined)	-3	72*
COc1ccc(NCc2ccc(Cl)cc2Cl)cc1OC	-4	45
N#CC1=C(N)Oc2c(C=Nc3ccccc3)ccc(O)c2C1c1ccc([N+](=O)[O-])cc1 (centres undefined)	3	35
CCOc1cc(C=O)cc(Br)c1OCc1ccccc1F	-8	-11
COc1ccc(C(=O)Nc2cc3cc([N+](=O)[O-])ccc3oc2=O)cc1OC	17	1
CCOc1ccccc1CN1CCc2nc(N3CCN(c4ncccn4)CC3)ncc2C1	-4	100*
CC(=O)N1N=C(c2c(-c3ccccc3)c3cc(Cl)ccc3[nH]c2=O)CC1c1ccc(Cl)cc1 (centres undefined)	-6	100*
O=C(C1CCCN(Cc2cccc(Cl)c2)C1)N1CCCCCC1 (centres undefined)	-2	2
SMILES	Pf apPOL block	mHTT CaM bind
O=C(Cc1ccc(NS(=O)(=O)c2ccc3c(c2)OCCO3)cc1)NC1CC1	-1	-8
CC(C)N1CCC(CC(=O)N2CCc3c(c(-c4nc(-c5ccccc5)no4)nn3C)C2)CC1	-12	1
CC(=O)N1N=C(c2ccc(Br)cc2)CC1c1ccc(Br)cc1 (centres undefined)	-10	4
Cc1ccc(C(=O)N2CC(=O)Nc3ccc(F)cc3C2c2ccc(F)cc2)cc1C (centres undefined)	-3	11
COCCC1CCN(C(=O)c2ccc(C(F)(F)F)cc2)CC1	-3	3
CC1CCc2c(sc(NC(=O)C3CC4CCC3C4)c2C#N)C1 (centres undefined)	-3	1
Cc1ccc(NC(=O)C2CCCN(c3nccnc3Oc3ccccc3)C2)cc1F (centres undefined)	-7	-9
CC(C)C(=O)NCCc1csc(C2CCCN(C(=O)c3ccc4ccccc4n3)C2)n1 (centres undefined)	-2	9
Nc1nc2n(n1)C(c1ccccc1Cl)CC(c1ccccc1)N2 (centres undefined)	0	-9
O=C(NCc1ccc(F)cc1)c1ccc2ncnc(N3CCCC3)c2c1	13	44
CCOc1cc(/C=C(\C#N)c2nn(-c3ccccc3)c(N)c2C#N)cc(Br)c1OC	-2	56*
COc1ccc([N+](=O)[O-])cc1NCc1cc(F)ccc1F	-3	-6
O=C(NC(Nc1ccc([N+](=O)[O-])cc1)C(Cl)(Cl)Cl)c1cccs1 (centres undefined)	0	34
COc1ccc(-c2cc3c(c4c2ccn4C)C2CCC3C2)cc1OC (centres undefined)	1	74*
C=CCNc1nc(-c2sc(C)nc2C)cs1	6	0
Nc1c(Br)cc(O)c2c1C(=O)c1ccccc1C2=O	-6	83*
COc1cccc2cc(C(=O)OC(C)C)c(=O)oc12	-4	-2
COc1ccc2nc(NC(=O)C3CC(=O)N(CCc4c[nH]c5ccc(C)cc45)C3)sc2c1 (centres undefined)	-1	85*
COc1cc(NC(=O)CSc2nnc(-c3ccco3)c(-c3ccco3)n2)cc(OC)c1	-2	97*
CCCC(=O)NC(c1ccc(F)cc1)c1ccc2cccnc2c1O (centres undefined)	2	100*

Screens: PubChem BioAssay, University of Kansas High Throughput Screening Laboratory
